# PD-1 reversal – activators reversing PD-1 mediated T-cell inhibition, primary screen, luminescence, primary human CD4 T cells, PD-L1 beads; CellTiter-Glo 96 h; activation, % (test concentration not listed); 29,000 tested, under 10 active; AID 2316, 2010; call rule not given here
# Shh pathway inh – Hedgehog pathway signaling inhibitors, primary screen, luminescence, Shh-LIGHT2 cells, Gli-luciferase; Shh-LIGHT2 Gli-luciferase reporter, 30 h; inhibition, % (test concentration not listed); 2.1% of 22,000 active; AID 2313, 2010;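 active = mean inhibition across valid replicates above about 65%, limit read from the data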;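 also: pathway switched on by Shh-conditioned medium diluted 1 in 25 in low serum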
# MITF inh – inhibitors of MITF, primary screen, MITF inhibitor project, cell-based, luminescence; TRPM1 promoter luciferase, 24 h; inhibition, % (test concentration not listed); 0.28% of 37,000 active; AID 2240, 2010; in the data active = inhibition above about 85%;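 also: human melanocyte line stably carrying TRPM1 promoter luciferase reporter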
# NOMO-1 viab – NOMO-1 AML cell viability reduction, primary screen, STK33 inhibitor project, CellTiter-Glo luminescence | NOMO-1 AML viability, 72 h | AID 2330, 2010 | 7.5% of 37,000 active | inhibition, % (concentration not given with the values); in the data active = inhibition above about 80%
# A number is an active result; n = inactive; u = inconclusive; x = no result given. Most compounds without a hit are left out; they make up all but 7.9% or so of the library.
SMILES,PD-1 reversal,Shh pathway inh,MITF inh,NOMO-1 viab
N#CCCN(CC1COc2ccccc2O1)C(=O)c1ccccc1 (stereo unspecified),n,x,n,n
COc1cc(CC(C)C(C)Cc2ccc(O)c(OC)c2)ccc1O (stereo unspecified),n,n,n,121
C=C(C)CC1C(=O)NN=C1C (stereo unspecified),n,x,n,n
CC1(C)CC[C@]2(C(=O)O[C@@H]3O[C@H](CO)[C@@H](O)[C@H](O)[C@H]3O)CC[C@]3(C)C(=CCC4[C@@]5(C)CC[C@H](O[C@@H]6O[C@H](C(=O)O)[C@@H](O)[C@H](O)[C@H]6O)C(C)(C)C5CC[C@]43C)C2C1 (stereo partly specified),n,n,n,115
O=C(COc1ccc([N+](=O)[O-])cc1)Nc1ccc2oc(-c3cc(F)c(F)cc3Cl)nc2c1,n,x,n,n
COC(=O)c1c(NC(=O)COc2cccc(Cl)c2)sc2c1CCC2,n,x,n,n
C[C@@H]1CN([C@H](C)CO)C(=O)c2cccc(NC(=O)Nc3ccc(F)cc3)c2O[C@H]1CN(C)CC1CCCCC1,n,n,n,113
COc1ccc(NC(=O)Nc2ccc3c(c2)CC(=O)N([C@H](C)CO)C[C@H](C)[C@H](CN(C)S(=O)(=O)c2ccc(F)cc2)O3)cc1,x,n,n,125.5
COc1cc2c(c(O)c1OC)C(=O)CC(c1ccc(O)cc1)O2 (stereo unspecified),n,n,n,n
C[C@@H]1CN([C@H](C)CO)C(=O)c2cccc(NC(=O)Nc3ccc(C(F)(F)F)cc3)c2O[C@H]1CN(C)Cc1ccccc1,n,n,n,100.6
C=C(C)C(O)C(O)c1c(OC)ccc2ccc(=O)oc12 (stereo unspecified),n,n,n,n
C[C@@H]1CN([C@@H](C)CO)C(=O)c2cccc(NC(=O)Nc3ccccc3)c2O[C@H]1CN(C)Cc1ccc(Oc2ccccc2)cc1,n,n,n,113
C=C1C(=O)O[C@@H]2/C=C(/CO)CC/C=C(/C)C[C@H](OC(=O)C(C)CO)[C@@H]12 (stereo partly specified),n,n,n,118.1
Cc1ccc(OCC(=O)Nc2ccc3oc(-c4ccccc4C)nc3c2)c(C)c1,n,x,n,n
OC(COc1ccc(F)cc1)(c1ccc(Cl)cc1)c1ccc(Cl)cc1,n,75,n,121
C[C@H]1CN([C@@H](C)CO)C(=O)Cc2cc(NC(=O)Nc3ccc(C(F)(F)F)cc3)ccc2O[C@H]1CN(C)Cc1ccccc1,x,n,n,85
C[C@@H]1CN([C@@H](C)CO)C(=O)c2cc(NC(=O)Nc3ccc(F)cc3)ccc2O[C@@H]1CN(C)Cc1ccc(Oc2ccccc2)cc1,n,n,n,117.5
CCC(C)C(=O)c1c(O)cc2c(c1O)CC(CC=C(C)C)C(C)(C)O2 (stereo unspecified),n,n,n,88
COc1cccc(C2CC(C(F)(F)F)n3nc(C(=O)Nc4cc(C)nn4-c4ccccc4)cc3N2)c1 (stereo unspecified),n,x,n,n
CCN(CC)S(=O)(=O)c1ccc(OC)c(NC(=O)c2cccnc2)c1,n,x,n,n
COC(=O)c1c(NC(=O)c2ccccc2N(C)S(=O)(=O)c2ccccc2)sc2c1CCCC2,n,x,n,117.1
CC(=O)O[C@@H]1C[C@@H](C)[C@](O)(CCC2=CC(=O)OC2)[C@@]2(C)CCCC(C)(C)C12 (stereo partly specified),n,n,n,104
C[C@H](CO)N1C[C@H](C)[C@H](CN(C)Cc2ccc(-c3ccccc3)cc2)Oc2ccc(NS(=O)(=O)c3ccc(F)cc3)cc2C1=O,x,x,n,n
O=C1NC(=O)C(=Cc2ccc(-c3ccccc3)o2)C(=O)N1,n,n,n,126
C[C@H](CO)N1C[C@H](C)[C@H](CN(C)Cc2ccc(Oc3ccccc3)cc2)Oc2c(NC(=O)Nc3ccc(F)cc3)cccc2C1=O,n,n,n,n
SMILES,PD-1 reversal,Shh pathway inh,MITF inh,NOMO-1 viab
CCn1c(SCC(=O)Nc2c(F)cc(F)cc2Br)nnc1-c1ccccc1F,x,x,n,n
C[C@H]1CC(O)C23COC(=O)[C@@H]2CCC[C@@H]3[C@@]12C[C@@H](c1ccoc1)OC2=O (stereo partly specified),x,n,x,x
Cc1oc2c(c1C(=O)NCc1ccccc1)C(=O)c1ccccc1C2=O,n,92.8,n,139.9
CC(C)c1ccc(NC(=O)CN(C)S(=O)(=O)c2ccc(F)cc2)cc1,n,x,n,n
COc1ccccc1-n1c(SCC(=O)c2ccc(Cl)cc2)nc2ccccc2c1=O,n,x,n,n
C[C@@H]1CN([C@@H](C)CO)C(=O)c2cccc(NC(=O)Nc3ccc(C(F)(F)F)cc3)c2O[C@@H]1CN(C)C(=O)Nc1cccc2ccccc12,n,n,n,n
O=C(Cn1cnc2sc(-c3ccccc3)cc2c1=O)NCc1ccco1,x,x,n,116
N#CC1=C(N)C(C#N)(C#N)C(c2ccccc2)C2=C1CCCC2 (stereo unspecified),n,n,n,88
Cc1ccc(S(=O)(=O)Nc2cccc3c2O[C@H](CN(C)Cc2ccc(Cl)c(Cl)c2)[C@H](C)CN([C@H](C)CO)C3=O)cc1,n,n,n,n
O=S(=O)(Nc1nc2ccccc2nc1NCCc1ccccc1)c1ccc(Cl)cc1,n,78,n,n
C[C@H]1CN([C@@H](C)CO)C(=O)c2cccc(NC(=O)Nc3ccccc3)c2O[C@@H]1CN(C)CC1CCCCC1,n,n,n,90
C[C@H]1CN([C@@H](C)CO)C(=O)c2cccc(NC(=O)C3CCOCC3)c2O[C@H]1CN(C)S(=O)(=O)c1ccc(Cl)cc1,n,84,n,n
COc1ccc(-c2cc(C(F)(F)F)nc(SCC(=O)Nc3ccc(Cl)cc3Cl)n2)cc1,x,x,n,n
COc1ccc([N+](=O)[O-])cc1NC(=O)C(CC(C)C)N1C(=O)c2ccccc2C1=O (stereo unspecified),n,x,n,n
Cc1ccc2nc(-c3cccc(Br)c3)cc(C(=O)NCc3cccnc3)c2c1,n,x,n,n
N#Cc1ccc(-c2cccs2)nc1SCC(=O)Nc1sc2c(c1C#N)CCCC2,x,x,n,n
COc1ccc(NC(=O)Nc2ccc3c(c2)C(=O)N([C@@H](C)CO)C[C@H](C)[C@@H](CN(C)Cc2ccc(Cl)c(Cl)c2)O3)cc1,n,n,n,n
COc1ccc2c(c1)OC/C(=C\c1ccc(OC)c(O)c1)C2=O,x,u,n,107
O=C(Nc1ccc(S(=O)(=O)NC23CC4CC(CC(C4)C2)C3)cc1)C1CC1,n,n,n,n
CCCCCC(=O)Cc1cc(O)c(O)c2c1C(=O)Oc1cc(O)c(C(=O)O)c(CCCCC)c1O2,n,75,n,108
C[C@@H]1CN([C@H](C)CO)C(=O)c2cc(NC(=O)Nc3ccc(F)cc3)ccc2O[C@@H]1CN(C)Cc1ccc(Oc2ccccc2)cc1,n,u,n,124.1
C[C@@H]1CN([C@@H](C)CO)C(=O)c2cc(NC(=O)C3CCCCC3)ccc2O[C@H]1CN(C)Cc1ccc(Oc2ccccc2)cc1,n,n,n,100.1
C[C@@H]1CN([C@H](C)CO)C(=O)c2cccc(NC(=O)Nc3ccccc3)c2O[C@@H]1CN(C)CC1CCCCC1,n,n,n,n
Cc1cc(NC(=O)CSc2nc3ccccc3[nH]2)ccc1Cl,x,x,n,n
Cc1ccc(NS(=O)(=O)c2cccc(C(=O)Nc3ccccc3)c2)cc1,n,x,n,n
C[C@H](CO)N1C[C@H](C)[C@@H](CN(C)Cc2ccc(Oc3ccccc3)cc2)Oc2ccc(NC(=O)Nc3ccc(F)cc3)cc2C1=O,n,n,n,n
O=C(O)CN(c1ccccc1)S(=O)(=O)c1ccc(Cl)cc1,n,x,n,n
C[C@H](CO)N1C[C@H](C)[C@@H](CN(C)CC2CCCCC2)Oc2c(NC(=O)Nc3ccccc3)cccc2C1=O,n,n,n,u

# Screens from PubChem.
